ASM inhibitor = Inhibitors of Secretory Acid Sphingomyelinase (S-ASM): qHTS; AID 504937, 2011; Potency, µM (titrated, usually from 57.5 µM), inactives show at the highest dose activity change, negative = inhibition, hits mostly inhibitors; 340,000 compounds, 0.006% hits; Sphingomyelin phosphodiesterase (Homo sapiens), P17405; placental ASM, HMU-PC fluorogenic substrate, 60 min; further: potency means the concentration at half of the fitted maximal effect
Target sequence (P17405 47-631 limits assumed): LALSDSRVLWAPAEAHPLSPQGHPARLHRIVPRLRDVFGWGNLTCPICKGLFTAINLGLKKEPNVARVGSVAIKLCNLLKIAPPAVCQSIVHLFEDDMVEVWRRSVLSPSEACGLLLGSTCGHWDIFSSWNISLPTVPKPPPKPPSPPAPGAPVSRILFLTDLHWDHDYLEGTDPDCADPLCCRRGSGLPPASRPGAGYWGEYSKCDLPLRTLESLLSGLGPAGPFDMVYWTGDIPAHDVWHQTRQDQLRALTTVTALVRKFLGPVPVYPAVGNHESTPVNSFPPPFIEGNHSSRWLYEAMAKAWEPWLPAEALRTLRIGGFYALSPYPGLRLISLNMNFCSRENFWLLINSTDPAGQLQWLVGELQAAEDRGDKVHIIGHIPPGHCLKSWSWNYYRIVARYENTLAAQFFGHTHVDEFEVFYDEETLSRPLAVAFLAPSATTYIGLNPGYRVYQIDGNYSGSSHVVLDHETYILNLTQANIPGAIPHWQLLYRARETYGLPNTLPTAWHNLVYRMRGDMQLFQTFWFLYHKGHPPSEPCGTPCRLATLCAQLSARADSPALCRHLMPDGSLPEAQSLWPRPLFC
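Fluorescence read-out (Ex 386 nm, Em 447 nm) after stopping the reaction at pH 10. Enzyme: ASM from human placenta; substrate HMU-PC0, 9 uM final; 60 min, 37 °C. Compound preincubation 10 min, ambient temperature.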
KCNH2 3.1 inh = qHTS for Inhibitors of KCHN2 3.1: Mutant qHTS. Potassium voltage-gated channel subfamily H member 2, brain isoform KCNH2 3.1 (human). U2OS KCNH2 3.1, thallium flux FluxOr; active compounds read low. activity change, % (tested at about 1.8 µM). 340,000 compounds, 0.95% hits. AID 720553, 2013;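 active means maximum activity change below -70%; inconclusive means maximum activity change from -70% to -50%; inactive means maximum activity change above -50%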;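 further: thallium influx rate constant from kinetic fluorescence after stimulation buffer; on the % scale 0 is the no-effect control and ±100 the full control effect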
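Measured as rate of thallium-driven FluxOr signal in transduced U2OS cells carrying the 3.1 channel, read kinetically for 2 min upon stimulation; values are rate constants scaled to DMSO control wells.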
p53 reactivation = qHTS assay for re-activators of p53 using a Luc reporter. H1299 p53-A138V BP100-luciferase reporter, luminescence, 24 h. Potency, µM (titrated, usually from 92.2 µM), for inactives: top-dose activity change, positive = activation, most hits filed as activators. 320,000 compounds, 0.063% hits; further: potency means the concentration at half of the fitted maximal effect; % of control where 0% means no effect; nearly all actives have a fitted effect of over 45% in size
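p53-null H1299 cells stably carrying temperature-sensitive p53-A138V and a BP100-luciferase reporter were pinned with compounds (4-point, 1:5 series) and held 24 hrs at 37 deg C. Luminescence was read 10 min after detection reagent.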
hERG WT inh = qHTS for Inhibitors of KCHN2 3.1: Wildtype qHTS | Voltage-gated inwardly rectifying potassium channel KCNH2 (Homo sapiens), Q12809 | U2OS, BacMam KCNH2, thallium flux FluxOr; active compounds read low | 340,000 compounds, 0.37% hits | activity change, % at 1.84 µM;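 active means maximum activity change below -70%; inconclusive means maximum activity change between -70% and -50%; inactive means maximum activity change above -50%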; further: on the % scale 0 is the no-effect control and ±100 the full control effect
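U2OS cells were transduced with wild-type KCNH2 virus (2.03 x 10^8 / mL) for 4 h at room temperature, then cultured overnight at 37 C. Thallium flux was read with FluxOr dye. Rate constants were normalized to DMSO controls.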
Mm-Cpn inhibitor = Inhibitors of TCP-1 ring complex (TRiC) of Methanococcus maripaludis (MmCpn): qHTS; Chaperonin Mm-Cpn (Methanococcus maripaludis); purified Mm-Cpn ATPase, ADP Transcreener TR-FRET; Potency, µM (doses to about 76.9 µM), without a hit: top-dose activity, negative = inhibition, most hits filed as inhibitors; 330,000 compounds, 0.031% hits; further: potency means the concentration at half of the fitted maximal effect; on the % scale 0 is the no-effect control and ±100 the full control effect; nearly all actives have a fitted effect of over 80% in size
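Compound-treated chaperonin, 25 nM final, turns over 10 uM ATP at 37°C for 30 min following a 10 min preincubation; ADP generated competes with ADP-d2 for Eu-cryptate antibody, lowering FRET.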
uPA surface inh = qHTS for Inhibitors of Cell Surface uPA Generation; cell surface uPA generation assay, qHTS; 330,000 compounds, 0.31% hits; Potency, µM (top dose mostly 38.3 µM), inactives show top-dose activity change, negative = inhibition, most hits filed as inhibitors; active means well fitted inhibition curve with a large enough effect; inconclusive means small, poorly fitted or top-dose-only effect; inactive means no such curve, though single readings can be large or run the other way; tested in mouse RAW 264.7 cells; further: potency means the concentration at half of the fitted maximal effect; on the % scale 0 is the no-effect control and ±100 the full control effect; nearly all actives have a fitted effect of over 55% in size
Numbers without * were called inactive; ? = inconclusive; / = not tested or not shown; [ ] = remark or other dose. Rows were chosen to be rich in hits. Some 1.4% of all compounds tested hit in one or more screens of this group. Unless noted, the call rests on the fitted dose curve; in most records, active means well fitted curve in the direction sought with a large enough effect; inconclusive means small, poorly fitted or top-dose-only effect, or another doubt; inactive means no such curve, though single readings can be large; an effect the other way counts as inactive or inconclusive.

SMILES | ASM inhibitor | KCNH2 3.1 inh | p53 reactivation | hERG WT inh | Mm-Cpn inhibitor | uPA surface inh
CCOc1ccc(CNc2ccc3c(c2)ncn3C)cc1 | 1% | 6 | ? | -6 | -1% | 7%
Cc1nn(-c2ccccc2)c(C)c1NC(=O)COC(=O)c1ccc(O)cc1O | 0% | -4 | -2% | 13 | 0% | -3%
COC(=O)c1c(-c2ccc(S(C)(=O)=O)cc2)sc2ccc(OC)cc12 | -12% | 24 | ? | 7 | ? | -10%
O=C(/C=C/c1ccccc1)Nc1cccc(C(=O)NCCCc2ccccc2)c1 | -15% | 13 | / | -4 | / | ?
Cc1cccc[n+]1CCCCCCCCCC[n+]1ccccc1C | -1% | 13 | 0% | 2 | -2% | 2%
Nc1ccc(-c2cnc(-c3ccc(N)cc3)nc2)cc1 | 69% | -8 | 17% | -6 | 1% | -4%
O=C(CN1CCN(C(=O)c2cccc(-n3cnnn3)c2)CC1)Nc1ccccc1Cl | 0% | -73* | -5% | -38 | 1% | -2%
O=C(CCCc1ccccc1)Nc1ccnn1C1CCN(Cc2ccc(CO)o2)CC1 | 6% | -2 | 15% | 11 | 0% | 20%
CCCOc1ccc(S(=O)(=O)NCCCN2CCOCC2)c2ccccc12 | 0% | -13 | 3% | -206* | -1% | -6%
Cc1ccnc(N2C3CCC2CC(O)(c2ccccc2)C3)n1 (stereo not given) | 1% | 8 | -3% | 21 | 2% | -1%
S=c1[nH]nc(-c2cccc(Br)c2)o1 | 5% | -17 | 4% | 8 | 32µM* | -4%
O=C(CN1CCOCC1)Nc1ccc(OCc2ccccc2)cc1 | 1% | -18 | 3% | 5 | 1% | -6%
CCOC(=O)C1(Cc2cccc(OC)c2)CCN(Cc2cccn2-c2nccs2)CC1 | 2% | -101* | -1% | -83* | 0% | 1%
Fc1ccc(N2CCN(Cc3c[nH]c4ccccc34)CC2)cc1 | / | / | 0% | / | 0% | /
O=C(CCN1C(=O)c2ccccc2S1(=O)=O)Nc1ccc(Cl)cc1 | 2% | -84* | -6% | 5 | 2% | -8%
Cn1c(N)c(C(=O)CCl)c(=O)n(Cc2ccccc2)c1=O | -1% | -116* | 15% | -4 | 0% | -15%
O=C(Cn1cnc([N+](=O)[O-])c1)NCCc1ccccc1 | -4% | 3 | / | -10 | 2% | 1%
COc1ccc(C(=O)C2CCCN(Cc3cn[nH]c3-c3ccc(F)cc3)C2)cc1OC (stereo not given) | 0% | -23 | -2% | 25 | 1% | 3%
CCOc1ccc(NC(=O)CSc2nnnn2C2CCCC2)cc1 | -2% | -199* | 2% | -142* | -4% | -3%
CCCN1CCC(N2CCN(c3cccc(C(F)(F)F)c3)CC2)CC1 | 2% | -97* | 0% | -16 | -3% | /
Cc1ccc(S(=O)(=O)CC(C)N2CCOCC2)c(S(=O)(=O)CC(C)N2CCOCC2)c1 (stereo not given) | 6% | 8 | 3% | -224* | -2% | -2%
N=c1sccn1CC(=O)Nc1cccc(S(=O)(=O)N2CCCCCC2)c1 | 2% | -71* | 1% | / | 0% | -15%
Cn1ccnc1SCC(=O)Nc1ccc(Oc2ccccc2)cc1 | 0% | 6 | ? | -13 | 1% | 10%
S=C1NCN(Cc2ccco2)CN1c1ccccc1 | 1% | 3 | -3% | 1 | -1% | 20%
COc1ccc(NS(=O)(=O)c2c(C(=O)N3CCCCCC3)c(C)n(C)c2C)cc1 | -4% | -74* | 7% | 9 | -2% | -7%
SMILES | ASM inhibitor | KCNH2 3.1 inh | p53 reactivation | hERG WT inh | Mm-Cpn inhibitor | uPA surface inh
O=C(Nc1ccc(-c2nc3ncccc3o2)cc1)c1ccco1 | 44% | -81* | 27% | 1 | -1% | -7%
O=C(Cn1c(=O)oc2cc(S(=O)(=O)N3CCCC3)ccc21)N1CCN(C2CCCCC2)CC1 | -1% | -9 | 4% | 34 | -1% | 6%
O=C(Nc1ccc(N2CCN(C(=O)c3ccco3)CC2)c(Cl)c1)c1cc2ccccc2o1 | -5% | -113* | -5% | -24 | -5% | -11%
COC(=O)c1ccc(OCC(O)CN2CCN(C(=O)c3ccco3)CC2)c(OC)c1 (stereo not given) | 2% | -85* | -3% | 2 | 0% | -2%
CN/N=C(\Cc1nc2ccccc2[nH]1)c1ccc([N+](=O)[O-])cc1 | -13% | -75* | 4% | ? | 1% | -6%
COc1ccccc1Oc1nnnn1-c1ccc(C(N)=O)cc1 | 2% | -85* | -2% | -22 | 0% | /
Cc1ccc(C(=O)N/C(=C\c2ccc(-c3ccccc3[N+](=O)[O-])o2)C(=O)NCCCN(C)C)cc1 | -1% | -28 | 0% | -9 | -1% | 1%
O=C(Nc1ccc(Oc2ccccc2)cc1)C1CCN(c2c3c(nc4ncnn24)CCC3)CC1 | ? | -98* | -2% | -13 | 1% | -17%
CCc1ccc(NC(=O)C(=O)NCCN2CCN(Cc3ccc([N+](=O)[O-])cc3)CC2)cc1 | 0% | -106* | 1% | -91* | -1% | 6%
Cc1ccc(N(c2ncnc(N)c2[N+](=O)[O-])C2CCCCC2)cc1 | -4% | -86* | -4% | 14 | 0% | /
C=CCn1c(COc2ccc(F)cc2)nnc1SCC(=O)NC1CC1 | -1% | 23 | -5% | 0 | 1% | 0%
Cc1ccc(C)c(OCCCN2CCNCC2)c1 | 6% | -5 | ? | 6 | 0% | 19%
NC(=O)C1CCN(c2nc(-c3ccc4c(c3)OCO4)cs2)CC1 | / | / | / | / | 0% | /
CCOC(=O)c1sc2c(c1C)c(=O)n(Cc1ccccc1)c(=O)n2CCN(C)C | 1% | -109* | -9% | 19 | 2% | -9%
COc1ccccc1NC(=O)CN1CCN(CC(=O)Nc2ccc(F)cc2F)CC1 | 4% | -86* | ? | -10 | 3% | 2%
Nn1cnnc1SCC(=O)N1CCc2ccccc2C1 | -5% | 6 | -7% | 13 | 1% | 2%
Cc1ccc(C(=O)c2c3ccc([N+](=O)[O-])cc3[n+]([O-])n2CCC(N)=O)cc1 | 2% | -2 | / | -10 | -7% | 1.4µM*
C/C(=N\NC(=O)c1n[nH]c2c1CCC2)c1cccs1 | 1% | -118* | -10% | 1 | 1% | 1%
COc1ccc(C)cc1S(=O)(=O)N1CCC(C(=O)NCCC2=CCCCC2)CC1 | 4% | 0 | 4% | -6 | -2% | /
O=C(O)c1cnn(-c2nc(-c3cccc([N+](=O)[O-])c3)cs2)c1C(F)(F)F | -5% | 3 | -3% | -3 | 2% | -3%
Cc1c(C#N)c(NC(=O)CCl)n(Cc2cccs2)c1C | 0% | -3 | -12% | -4 | -2% | 5µM*
